# Bioassay records (PubChem BioAssay)
# Hits are enriched below; roughly 4.8% of the tested compounds scored in any of these assays.
# DAX1 inh-1: blocks DAX1 repression of SF-1 activated StAR promoter; HEK293T StAR-luciferase reporter, SF-1/DAX-1 repression relief; inhibition, % at 6.8 µM; 370,000 tested, 1.1% active;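 active means inhibition above the mean over all tested compounds plus 3 SD, cut at about 3.6% in these data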;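 further: 0% = DAX-1 cells with DMSO and 100% = cells lacking DAX-1 with DMSO; higher inhibition means more luminescence from relief of DAX-1 repression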
# hcDAF12 agonist: H. contortus DAF-12 activation, primary screen. HEK293 hcDAF-12 lit1-tk-luc reporter, luminescence; 0% DMSO, 100% Δ7-dafachronic acid. activation, % at 6.8 µM. 370,000 tested, 1.4% active. AID 652067;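 active means activation above the mean of all tested compounds plus 3 SD, cut at about 5.5% in these data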;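 further: 100% = response to 3 µM Δ7-dafachronic acid high control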
# DAX1 inh-2: inhibits human nuclear receptor DAX1; HEK293 Gal4-DAX1 luciferase reporter, luminescence; inhibition, % at 6.75 µM; 340,000 tested, 0.99% active; AID 504766;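 active means inhibition above the mean over all tested compounds plus 3 SD, cut at about 4.2% in these data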;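 further: 0% = DAX1-transfected cells with DMSO and 100% = empty-vector control cells with DMSO; inhibition shows as a rise in luminescence from relieved DAX1 repression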
# Target sequence (P51843 207-470 limits assumed): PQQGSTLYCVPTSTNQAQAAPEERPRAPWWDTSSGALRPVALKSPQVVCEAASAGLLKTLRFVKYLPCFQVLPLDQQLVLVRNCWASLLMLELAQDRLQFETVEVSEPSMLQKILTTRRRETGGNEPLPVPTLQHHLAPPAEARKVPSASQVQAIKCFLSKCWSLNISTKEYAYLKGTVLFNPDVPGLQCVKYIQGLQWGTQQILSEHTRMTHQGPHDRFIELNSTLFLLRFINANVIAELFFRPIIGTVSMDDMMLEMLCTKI
# hgDAF-12 ag: activates the H. glycines DAF-12 receptor ligand-binding domain; HEK293 GAL4-hgDAF12 UAS-luciferase reporter, agonist luminescence; normalized to butyrate control; AID 687014; 370,000 tested, 1.8% active; activation, % at 6.8 µM;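 active means activation above a cutoff set at the mean of all screened compounds plus 3 SD, cut at about 10% in these data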;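 further: 0% = DMSO wells and 100% = sodium butyrate wells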
# SMARCA2 act: activators of SMARCA2 function; MG213 cells, MMTV-luciferase reporter, dexamethasone, overnight; activation, % at 9.1 µM; 370,000 tested, 1% active; in the data active means activation above about 7.8%;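 further: 0% = vehicle wells and 100% = reference activator wells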
# ssDAF12 agonist: activators of S. stercoralis DAF-12 nuclear receptor; HEK293 ssDAF-12/GRIP1 lit1-tk-luc reporter, luminescence; % of 3 µM dafachronic acid response; activation, % at 6.8 µM; 370,000 tested, 1% active;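 active means activation above the mean over all tested compounds plus 3 SD, cut at about 0.9% in these data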;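 further: 0% = DMSO-only wells and 100% = 3 µM delta7-dafachronic acid wells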
# LXR ag: LXR-beta agonism as hcDAF-12 counter-screen | activation, % at 6.8 µM | HEK293 Gal4-LXR tk-luc reporter, luminescence, 24 h; normalized: DMSO 0%, positive control 100% | 3,400 tested, under 10 active | shares compounds with hcDAF12 agonist;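 active means mean percent activation of the reporter above a cutoff set as the average over tested compounds plus their standard deviation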
# hcDAF12 ag: hcDAF-12 agonism, confirmation assay; shares compounds with hcDAF12 agonist; HEK293 hcDAF-12 lit1-tk-luc reporter, luminescence; % of Δ7-dafachronic acid response; activation, % at 6.8 µM; 3,400 tested, 61% active; AID 743032;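 active means mean activation across triplicate tests above the threshold derived from the earlier primary screen, cut at about 5.5% in these data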;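 further: 0% = DMSO only wells and 100% = 3 µM Δ7-dafachronic acid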
# Starred values were filed as active, the others as inactive; . = no result shown.
SMILES,DAX1 inh-1,hcDAF12 agonist,DAX1 inh-2,hgDAF-12 ag,SMARCA2 act,ssDAF12 agonist,LXR ag,hcDAF12 ag
O=C(Nc1ccc(CN2CCOCC2)cc1)c1ccc(Cl)cc1,-0.9,-1.6,-0.5,2.1,1.1,-1.6,.,.
CCn1c(CNc2ccc(C(=O)O)cc2)nc2ccccc21,0.5,9.3*,0.0,1.1,0.9,-0.3,-0.1,1.8
CCOC(=O)c1cnc(Nc2nc3ccccc3o2)nc1C,4.2*,6.8*,-0.5,10.9*,4.9,0.1,0.5,0.8
Cc1sc(NC(=O)c2cccs2)c(C(N)=O)c1C,1.2,8.5*,0.8,9.2,5.3,-0.1,0.2,6.2*
CCCCCOc1ccc(NS(C)(=O)=O)cc1,0.9,8.0*,1.5,2.5,4.6,-0.1,0.2,3.9
O=C(c1ccccc1)N1CCC(Oc2cccnc2)CC1,3.0,-1.1,.,1.2,-0.5,-1.7,.,.
CC(C)CC(O)(CC(C)C)c1cn(C(=O)N(c2ccccc2)c2ccccc2)nn1,.,0.1,.,-2.5,.,-0.7,.,.
CCC(=O)NNc1ncnc2ccccc12,0.1,6.9*,1.4,-0.6,0.6,0.3,-0.1,4.7
C(=N\Nc1nncc2ccccc12)/c1ccccc1,1.8,7.7*,3.1,8.4,4.8,0.3,1.9,13.6*
C=CCn1c(Cc2cccs2)nnc1SCC(=O)Nc1ccc(C)cc1,-0.5,-2.6,.,-2.4,-5.9,-1.5,.,.
O=C(Nc1ccccc1Cl)c1cccs1,-0.5,-0.5,0.6,1.6,1.5,-1.2,.,.
O=C(O)c1ccc(N/N=C/c2cc3c(cc2[N+](=O)[O-])OCO3)cc1,-1.3,-2.7,-1.0,-0.1,3.0,-1.3,.,.
O=C(Cc1nc2ccccc2[nH]c1=O)c1ccccc1,1.9,8.1*,1.4,11.2*,-0.7,1.2*,2.0,9.9*
NS(=O)(=O)c1ccc(N/N=C/c2cn(-c3ccccc3)nc2-c2cccs2)c([N+](=O)[O-])c1,0.3,-0.8,-0.7,-0.9,-3.2,-1.1,.,.
O=C(NCCN1CCC(n2c(=O)[nH]c3ccccc32)CC1)c1cccc(F)c1,0.1,-2.0,.,-1.1,-4.0,-0.3,.,.
Cn1c(CNc2ccccc2O)nc2ccccc21,0.4,8.4*,0.1,4.4,4.7,3.0*,0.3,9.0*
COc1ccc(C(=O)NC2CCCCCCC2)cc1OC,0.5,0.3,2.6,1.9,3.9,-1.3,.,.
Cc1cc(C)c2oc(-c3ccc(C)c(NC(=S)NC(=O)c4cccs4)c3)nc2c1,0.2,7.7*,3.5,6.9,4.7,0.7,-0.2,4.0
COC(=O)[C@]12C[C@H](CC(=O)NCCCN3CCCC3=O)C(=O)N(Cc3ccco3)C1=C[C@H](COCc1ccccc1)O[C@@H]2C,-0.8,-2.9,.,2.9,-1.5,-0.7,.,.
O=C(Nc1ccc2oc(-c3ccncc3)nc2c1)c1ccco1,0.0,0.7,-0.7,2.0,-1.4,-1.0,.,.
COc1ccc(C(=O)/C=C/c2ccccc2OC)c(OC(=O)c2ccc([N+](=O)[O-])cc2)c1,0.0,1.6,-0.7,0.0,0.5,0.1,.,.
CCN1CCN(C(=O)C2CCN(c3nnc(-n4c(C)ccc4C)s3)CC2)CC1,0.1,10.8*,1.8,3.7,-1.7,0.3,-0.1,1.0
O=C(/C=C/Nc1cccc([N+](=O)[O-])c1)c1cccs1,2.0,12.5*,3.0,13.3*,4.5,1.8*,1.6,14.3*
C=CCc1ccccc1OCC(O)CNC1CCCC1 (configuration not stated),0.3,7.2*,0.1,-2.8,-1.5,-0.7,-0.3,0.1
COc1ccc2ccccc2c1C=NNC(=O)c1cc(-c2ccc(C)cc2)n[nH]1,-2.6,-2.5,.,7.5,-3.6,-0.6,.,.
SMILES,DAX1 inh-1,hcDAF12 agonist,DAX1 inh-2,hgDAF-12 ag,SMARCA2 act,ssDAF12 agonist,LXR ag,hcDAF12 ag
Cc1ccccc1NCc1nc2ccccc2n1C,3.1,8.4*,3.1,9.6,4.3,1.0*,1.4,6.2*
O=C(Nc1ccc2c(c1)OCCO2)C(=O)NC1CC1,1.9,6.8*,1.3,7.8,5.6,0.2,0.6,4.7
O=C(NN=C1CCN(Cc2ccccc2)CC1)c1cc(Br)ccc1O,0.6,-0.5,0.5,6.7,-0.2,-1.5,.,.
O=C(NCCSSCCNC(=O)c1ccccc1)c1ccccc1,-0.7,-1.9,-0.9,4.4,-3.3,-1.6,.,.
Cc1cccc(NNC(=S)Nc2ccccc2)c1,0.6,10.9*,1.1,3.3,-0.1,0.3,0.0,5.2
COCCn1c(C)cc(C(=O)CSc2nc3ccccc3o2)c1C,2.2,8.4*,1.5,10.1,5.7,0.0,0.9,4.0
CC(C)CNC(=O)OCc1cn(Cc2cccc(F)c2)nn1,-0.4,-1.4,.,5.8,-3.1,-0.9,.,.
COCCCN1C(=O)[C@H](CC(=O)NCc2cccc3ccccc23)[C@]2(C(=O)OC)CCCCC=C12,-0.7,-0.7,.,0.7,-2.5,-0.9,.,.
O=C(N/N=C/c1ccc([N+](=O)[O-])o1)C(O)c1ccccc1 (configuration not stated),-1.1,-3.4,-3.7,-5.2,-3.8,-1.6,.,.
O=C1/C(=C/Nc2cccc([N+](=O)[O-])c2)CCc2ccccc21,2.5,8.1*,3.6,15.8*,3.0,0.2,1.3,5.8*
O=P(Cc1cccc[n+]1[O-])(c1ccccc1)c1ccccc1,-0.2,-0.8,-0.4,4.8,3.2,-1.0,.,.
C=CCN1C(=O)[C@H](CC(=O)NCCCC)[C@@]2(C(=O)OCC)CCCC=C12,-0.3,-2.6,.,-2.6,-1.7,-0.7,.,.
Cc1ccc2c(c1)Sc1c(ccc3ccccc13)N2,3.2,13.9*,4.8*,20.8*,4.3,3.2*,1.1,8.0*
COc1ccc(NC(=O)N2CCCCC2)cc1,0.1,-0.9,0.1,2.3,-2.0,-1.4,.,.
Cc1c(C(=O)N2CCc3ccccc32)oc2ccccc12,4.4*,14.3*,2.7,18.9*,5.8,4.6*,1.4,18.5*
Clc1ccccc1-c1nc(-c2ccc(Br)o2)no1,2.1,15.1*,5.6*,21.5*,2.5,3.5*,2.1,17.6*
c1ccc(SCc2nc(-c3cccnc3)no2)cc1,0.3,7.3*,2.4,8.4,0.3,0.5,1.6,5.8*
